# Test results published in PubChem BioAssay (NCI).
# Where “and” joins values, the source holds several entries; their conditions need not be identical. Equal values may be shown once. Compounds without any hit were thinned out: in the full panel of roughly 83,000, 20% have a hit.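 48-hour exposure, single concentration, 96-well plates; percent growth endpoint where 0 means no net growth. Active: below 10.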 A number with no mark means an inactive call. Calls of active or inactive are those of the source.
# Tested on: UACC-257 melanoma
# Experiment: NCI-60 one-dose screen, 48 h (100 = growth as untreated, 0 = no growth, -100 = all killed)
# Details: 10 µM unless noted
row,SMILES,growth
1,CN(Cc1ccccc1)c1nc(Cl)c(C2CC(c3ccc(F)cc3)=NN2C=O)s1 (stereo not given),103%
2,CCOC(=O)c1ccc(Nc2ncnc3c2cnn3-c2cccc(F)c2)cc1,99.6%
3,Cc1ccc2nc3ccccc3c(NCc3ccc(Cl)cc3)c2c1,-2.88% (active)
4,O=S(=O)(Nc1cc(Sc2cccc3cccnc23)c(O)c2ccccc12)c1ccc(F)cc1,-24.8% (active)
5,CCCCC1COc2cccc3c2N1C=C/C3=C\C(=O)N(C)c1cccc(Cl)c1 (stereo not given),103%
6,Cc1ccc(-c2nc3nc(-c4ccc(Cl)cc4)nc(N4CCCNCC4)c3o2)cc1,103%
7,COc1cc(NS(=O)(=O)C(C)C)cc(-c2cc(-c3ccc(N4CCNCC4)cc3)cnc2N)c1,91.4%
8,COCCn1cc(-c2csc(-c3cn(C)c4ccc(F)cc34)n2)c2cccnc21,83.8%
9,COc1ccc(NC(=O)Nc2ccccc2CNc2nc(Nc3ccc(OCCN4CCCC4)cc3)ncc2Cl)cc1,-46.8% (active)
10,COc1cc(CNC(=O)CCCC/C=C/C(C)C)ccc1O,119% and 112%
11,CC(Sc1ccccc1)C(=O)O (stereo not given),103%
12,Cc1ccc(-c2nc3nc(-c4ccccc4)nc(N4CCCNCC4)c3o2)cc1,4.04% (active)
13,CCCCn1c(C(=O)c2c[nH]c3ccccc23)n[nH]c1=S,94.8%
14,O=C1C(=C(O)c2ccccc2)C(=O)c2ccccc21,108%
15,COc1ccc(-c2c[nH]c(C(=O)O)c2-c2cc(OC)c(OC)c(OC)c2)cc1,78.8%
